In PubChem BioAssay (NCI) one finds growth data, which are given here for 18 molecules.

Compounds without any hit were thinned out: in the full panel of roughly 83,000, 20% have a hit.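 Interpretation: 100, growth as untreated; towards 0, rising growth inhibition; 0, no net growth; 0 to -100, cell death. Compounds scoring below 10 were considered active.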 Values without a mark were called inactive. Active and inactive are the calls of the source.

Among the test systems are T-47D breast; BT-549 breast; MDA-MB-435 melanoma; SW-620 colon; MCF7 breast; HCT-116 colon; HCC-2998 colon; KM12 colon.
Holding throughout (assay): NCI-60 one-dose screen, 48 h (100 = growth as untreated, 0 = no growth, -100 = all killed)
What all share (conditions): 10 µM unless noted

Consider `COC(c1ccc2c(c1)OCO2)C(C)Br` (centres undefined), for which the growth in the assay on T-47D breast is 71.8%; in the assay with BT-549 breast it was 104%; with MDA-MB-435 melanoma it was 90%; in the assay with SW-620 colon, 94.9%; in the assay with MCF7 breast, 110%; in the assay on HCT-116 colon, 88.5%. Also, the growth is 105% with HCC-2998 colon and 93.5% in the assay on KM12 colon.
Consider `Nc1ncc([N+](=O)[O-])cn1`, for which the growth in the assay with T-47D breast was 103%; in the assay on BT-549 breast it was 111%; in the assay with MDA-MB-435 melanoma, 113%; with SW-620 colon it was 104%; in the assay with MCF7 breast it was 98.1%; in the assay on HCT-116 colon, 106%. Further, the growth with HCC-2998 colon is 107%; in the assay with KM12 colon, 101%.
As to `CCOC(=O)CNC`, the growth in the assay with T-47D breast is 97.2%; in the assay with BT-549 breast, 109%; in the assay with MDA-MB-435 melanoma, 98.7%; in the assay with SW-620 colon, 98.2%; in the assay with MCF7 breast, 93.8%; in the assay with HCT-116 colon, 108%. Further, the values for the growth in the assay on HCC-2998 colon and in the assay with KM12 colon were 96% and 107%, respectively.
`COC(=O)C1(CC(C)=O)NC(=S)NC(=O)C1C#N` (centres undefined): the growth was 108% in the assay with T-47D breast; 108% with BT-549 breast; 114% in the assay on MDA-MB-435 melanoma; 102% in the assay with SW-620 colon; 97.5% in the assay with MCF7 breast; 106% in the assay with HCT-116 colon. The growth was 109% in the assay on HCC-2998 colon and 106% in the assay on KM12 colon.
Take `Cc1ccc(O)c(N)c1`: the growth in the assay on T-47D breast is 92.8%; with BT-549 breast, 95.2%; in the assay with MDA-MB-435 melanoma, 112%; with SW-620 colon, 121%; in the assay with MCF7 breast it was 99.9%; in the assay on HCT-116 colon, 111%. In addition, the growth in the assay with HCC-2998 colon and in the assay on KM12 colon was 110% throughout.
Regarding `O=S(=O)(O)c1ccc(O)c(C2CCCCC2)c1`, the growth in the assay with T-47D breast is 89.1%; with BT-549 breast, 98.2%; with MDA-MB-435 melanoma, 102%; with SW-620 colon, 108%; with MCF7 breast it was 91.8%; in the assay on HCT-116 colon, 92.7%. In addition, the growth was 113% in the assay with HCC-2998 colon and 105% in the assay on KM12 colon.
With `COc1cc(C(=O)O)c(O)c(C(C)(C)C)c1`, the growth in the assay on T-47D breast was 103%; in the assay on BT-549 breast, 105%; in the assay with MDA-MB-435 melanoma, 104%; in the assay with SW-620 colon, 106%; in the assay on MCF7 breast, 97.4%; in the assay on HCT-116 colon it was 101%. For the same molecule, the growth was 96.7% with HCC-2998 colon and 104% in the assay with KM12 colon.
As to `Cn1c(=O)c2[nH]c(CC(=O)O)nc2n(C)c1=O`, the growth in the assay on T-47D breast is 102%; in the assay on BT-549 breast it was 107%; with MDA-MB-435 melanoma, 112%; with SW-620 colon it was 108%; with MCF7 breast, 101%; with HCT-116 colon, 104%. Further, the growth is 101% in the assay on HCC-2998 colon and 105% with KM12 colon.
As for `CC(c1ccccc1)N1C(=O)CSC1=S` (centres undefined), the growth was 63.4% in the assay on T-47D breast; 32.9% in the assay with BT-549 breast; -8.13% (active) in the assay on MDA-MB-435 melanoma; 17.6% in the assay on SW-620 colon; 6.61% (active) in the assay on MCF7 breast; 5.85% (active) in the assay on HCT-116 colon. Also, the growth with HCC-2998 colon was 53.2%; in the assay on KM12 colon it was -38.3% (active).
`Cc1ccc(C(C)C)c(OCC(=O)O)c1`: the growth in the assay with T-47D breast was 117%; in the assay on BT-549 breast it was 112%; in the assay with MDA-MB-435 melanoma, 108%; in the assay on SW-620 colon, 96%; with MCF7 breast, 100%; in the assay with HCT-116 colon, 105%. In addition, the results for the growth in the assay on HCC-2998 colon and with KM12 colon were 106% and 108%, respectively.
In the case of `C/C(O)=C(/C=N\C(=S)Nc1ccc(S(=O)(=O)Nc2nccs2)cc1)C(=O)Nc1ccccc1C`, the growth with T-47D breast is 90.2%; in the assay on BT-549 breast, 99.2%; in the assay with MDA-MB-435 melanoma, 109%; in the assay with SW-620 colon, 95.6%; in the assay on MCF7 breast, 101%; with HCT-116 colon, 94.7%. The growth in the assay on HCC-2998 colon was 109%; with KM12 colon, 96.8%.
Consider `CN1CCN(C(=S)S)CC1`, for which the growth is 93% in the assay on T-47D breast; 108% in the assay with BT-549 breast; 109% in the assay on MDA-MB-435 melanoma; 114% with SW-620 colon; 99.3% in the assay on MCF7 breast; 107% in the assay on HCT-116 colon. Also, the growth in the assay on HCC-2998 colon and in the assay on KM12 colon was 107% in each case.
With `C1CCc2onc(-c3noc4c3CCCCC4)c2CC1`, the growth with T-47D breast is 101%; in the assay with BT-549 breast it was 108%; in the assay on MDA-MB-435 melanoma it was 110%; with SW-620 colon, 124%; with MCF7 breast it was 95.5%; in the assay on HCT-116 colon it was 105%. The growth is 109% with HCC-2998 colon and 107% in the assay with KM12 colon.
With `CC(C)c1ncc([N+](=O)[O-])n1C`, the growth was 101% in the assay with T-47D breast; 103% in the assay with BT-549 breast; 136% in the assay with MDA-MB-435 melanoma; 98% with SW-620 colon; 97.2% in the assay with MCF7 breast; 107% with HCT-116 colon. Further, the growth was 105% in the assay on HCC-2998 colon and 111% in the assay with KM12 colon.
As for `Cc1ccc(/C=N/NC(N)=S)s1`, the growth with T-47D breast is 100%; in the assay on BT-549 breast, 113%; in the assay with MDA-MB-435 melanoma, 106%; with SW-620 colon, 107%; in the assay with MCF7 breast it was 100%; in the assay with HCT-116 colon, 99.5%. Further, the growth in the assay on HCC-2998 colon is 113%; in the assay on KM12 colon it was 107%.
As to `C1=NCCc2ccccc21`, the growth in the assay on T-47D breast is 86%; in the assay on BT-549 breast, 106%; with MDA-MB-435 melanoma it was 111%; in the assay with SW-620 colon, 98.5%; in the assay on MCF7 breast, 90.3%; with HCT-116 colon, 89.7%. Also, the growth with HCC-2998 colon is 112%; in the assay on KM12 colon, 110%.
Regarding `COc1ccc2c(c1)Nc1ccccc1S2`, the growth in the assay with T-47D breast is 95.7%; with BT-549 breast it was 89.1%; in the assay on MDA-MB-435 melanoma, 112%; in the assay with SW-620 colon it was 106%; in the assay with MCF7 breast, 98.6%; with HCT-116 colon, 105%. Moreover, the growth is 108% in the assay with HCC-2998 colon and 110% in the assay on KM12 colon.
Consider `CCC12OC(COc3ccccc3)CN1CCN2c1ccccc1` (centres undefined), for which the growth in the assay on T-47D breast is 90.4% [100 µM]; with BT-549 breast, 105% [100 µM]; in the assay on MDA-MB-435 melanoma, 98.6% [100 µM]; with SW-620 colon, 103% [100 µM]; in the assay with MCF7 breast, 92.5% [100 µM]; with HCT-116 colon it was 102% [100 µM]. Moreover, the growth in the assay with HCC-2998 colon is 115% [100 µM]; with KM12 colon, 98.9% [100 µM].
